Compound activity from PubChem BioAssay.
CHX counter = counter-screen for Shiga toxin inhibitors: cycloheximide protein synthesis inhibition; AID 2314; cell reporter, cycloheximide protein synthesis inhibition counterscreen; max response, %; 300,000 tested, 12% active; in the data active = max response mostly above about 13%, no sharp cut-off; inactive = mostly below about 14%; also: read at 38.3 µM for the half of the compounds with a filed dose
LmPK inhibitor = inhibitors of Leishmania mexicana pyruvate kinase; purified LmPK, Kinase-Glo ATP luminescence, 1 h; AID 1721; Q27686; Potency, µM (series often up to 57.5 µM), actives largely listed as inhibitors; 290,000 tested, 0.37% active
Target sequence (Q27686 whole entry, looked up): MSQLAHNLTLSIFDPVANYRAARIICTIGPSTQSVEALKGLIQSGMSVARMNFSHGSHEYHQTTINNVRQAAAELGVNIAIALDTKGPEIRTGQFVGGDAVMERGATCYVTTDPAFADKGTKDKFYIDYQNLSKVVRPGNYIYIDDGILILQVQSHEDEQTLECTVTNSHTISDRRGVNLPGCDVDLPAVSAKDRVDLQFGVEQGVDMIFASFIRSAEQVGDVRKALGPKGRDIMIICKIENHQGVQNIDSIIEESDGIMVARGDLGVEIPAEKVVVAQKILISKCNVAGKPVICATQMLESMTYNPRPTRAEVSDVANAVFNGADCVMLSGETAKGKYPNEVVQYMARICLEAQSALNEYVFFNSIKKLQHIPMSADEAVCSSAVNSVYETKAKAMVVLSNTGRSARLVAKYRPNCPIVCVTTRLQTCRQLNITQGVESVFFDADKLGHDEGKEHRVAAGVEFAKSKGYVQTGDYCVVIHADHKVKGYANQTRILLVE
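Pyruvate kinase activity monitored as ATP production (luciferase luminescence). Conditions: 0.1 nM enzyme, 0.5 mM PEP, 0.1 mM ADP, 1 h, RT; normalized against uninhibited and no-enzyme wells.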
Shiga inhibitor = blocks Shiga toxin action in Vero cells; Vero cells, Shiga toxin protein synthesis inhibition reporter; inhibition, % at 38.7 µM; AID 2315; 290,000 tested, 9.2% active; in the data active = inhibition mostly above about 28%, no sharp cut-off; inactive = mostly below about 43%
Pf growth 96h = P. falciparum growth inhibition at 96 hour, primary screen for plastid delayed-death inhibitors; Potency, µM (titrated, usually from 28.7 µM), hits mostly inhibitors; 320,000 tested, 6.9% active; P. falciparum luciferase reporter growth, 96 h
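Erythrocytes infected with luciferase-expressing P. falciparum were dispensed at 2% hematocrit and 0.05% parasitemia (final), then incubated with compounds 96 hours at 37 C in 5% CO2. Luminescence after detection reagent addition reported growth.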
Pf growth 48h = P. falciparum growth inhibition at 48 hours (one generation). AID 504832. 310,000 tested, 5.9% active. Potency, µM (highest dose often 28.7 µM), most hits filed as inhibitors. P. falciparum luciferase growth in erythrocytes, 48 h
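Read-out is firefly luciferase luminescence from an integrated reporter in P. falciparum, so falling signal marks reduced parasite growth. Infected erythrocytes were at 2% hematocrit and 0.1% parasitemia (final) in Albumax-supplemented RPMI 1640.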
Each line names hits and unclear results; the compound was inactive in the other large screens. In the library only some 22% were active in any assay of this set; here they are far more common. Unless noted, calls follow the shape of the dose curve; as a rule, active = well fitted inhibition curve with a large enough effect; inconclusive = small, poorly fitted or top-dose-only effect, or another doubt; inactive = no such curve, though single readings can be large or run the other way.

Cc1ccc(C)c(NC(=O)C[n+]2ccccc2)c1	Pf growth 96h inconclusive
CCO[C@@H]1OC(C(=O)N2CCCCCCC2)=C[C@H](c2csc3ccccc23)[C@H]1CCCO	Pf growth 96h inconclusive, Pf growth 48h 8.28µM
Cc1cccc(C)c1NC(=O)CN(CC(=O)O)CC(=O)O	none (no result: CHX counter, LmPK inhibitor, Shiga inhibitor)
CC(C)COC(=O)NCCOC(=O)Nc1cccc(Cl)c1	none
C=CCNC(=O)c1ccccc1NC(=O)c1ccc(Cl)c(S(=O)(=O)Nc2cc(C)ccc2C)c1	Pf growth 96h 8.3µM, Pf growth 48h inconclusive
CCCCC(=O)NCc1ccccc1Cl	CHX counter 23
c1ccc2c(-c3nc(C4CCCCC4)no3)cc(-c3ccncc3)nc2c1	Pf growth 96h inconclusive, Pf growth 48h 2.6µM
COc1ccc(OCC(O)CN(CC(O)COc2ccc(OC)cc2)c2cccc(O)c2)cc1 (stereo not drawn)	CHX counter 18.7, Pf growth 96h inconclusive, Pf growth 48h inconclusive
S=C1N(c2ccccc2)CN(CCN2CCOCC2)CN1c1ccccc1	none
O=C1c2ccccc2C(=O)C1c1ccc(F)cc1	Pf growth 96h inconclusive (no result: CHX counter, LmPK inhibitor, Shiga inhibitor)
Cc1cccc(N2CCN(C(=O)COc3cccc4c3OC(C)(C)C4)CC2)c1C	Pf growth 96h inconclusive, Pf growth 48h inconclusive
O=C(NCc1cccs1)C(=O)NCC1OCCCN1S(=O)(=O)c1cc(F)ccc1F (stereo not drawn)	Pf growth 48h inconclusive
Cc1c(C)n(CCCN(C)C)c2ncnc(Nc3ccccc3)c12	none
COc1ccccc1C(=O)NNC(=O)c1csc(N2CCOCC2)n1	Pf growth 48h inconclusive (no result: CHX counter, LmPK inhibitor, Shiga inhibitor)
COc1ccc(C2=COc3ccccc3C(=O)N2)cc1	CHX counter 21, Shiga inhibitor 56
O=C(NCC1CCN(Cc2cccc(Cl)c2)CC1)Nc1ccc(Cl)cc1	none
COc1ccc(OC)c(-c2ccc(C(=O)O)o2)c1	none (no result: LmPK inhibitor, Pf growth 96h, Pf growth 48h)
CCOC(=O)C1CCN(C(=O)C(CC)c2ccccc2)CC1 (stereo not drawn)	none
Cc1ccc(S(=O)(=O)N2CCCCC2)cc1NC(=S)NC(=O)c1ccco1	Pf growth 96h 4.1µM, Pf growth 48h inconclusive
Cc1cc(C)c2c(N)c(C(=O)Nc3ccc(F)cc3)sc2n1	CHX counter 44.6, Shiga inhibitor 91.8, Pf growth 96h inconclusive
CC(=O)c1sc(N/N=C/c2cccc([N+](=O)[O-])c2)nc1C	none
COc1ccc(C(=O)/C=C/c2ccc(O)cc2)cc1	CHX counter 36.6, Shiga inhibitor 87.0
COCCCNc1nc(CC(C)C)nc2c1nnn2Cc1ccccc1	Pf growth 48h inconclusive (no result: Shiga inhibitor)
Cc1nc2ccccc2c2oc(C(=O)NC3CC3)cc12	none (no result: Pf growth 48h)
Cc1ccc(OCCN2C(=O)NC3(CCc4ccccc4C3)C2=O)cc1 (stereo not drawn)	none
COc1ccc(NC(=O)C2Cc3ccccc3CN2C(=O)c2ccco2)cc1 (stereo not drawn)	CHX counter 21
Cc1ccc(CCNC(=O)c2cccc(N3CCCC3=O)c2)cc1	Shiga inhibitor 66
COC(=O)Cc1c(C)c2ccc(OC3CCCCC3=O)c(C)c2oc1=O (stereo not drawn)	none
Cc1ccc(-n2c(Cc3cccn3C)nnc2SCC(=O)NCc2ccco2)cc1	Pf growth 48h 8.28µM
C=CCn1c(-c2cccc3ccccc23)n[nH]c1=S	LmPK inhibitor 8.91µM, Pf growth 96h inconclusive (no result: Pf growth 48h)
Cc1ccc(C)c(Nc2nc(-c3ccncc3)nc3ccccc23)c1	Pf growth 48h 10.4µM
COc1ccc(CCNC(=O)c2ccc3nc(N4CCCCC4)sc3c2)cc1OC	CHX counter 22.1, Shiga inhibitor 34.4, Pf growth 48h inconclusive
Cc1ccc(C)c(NC(=O)CN(C)C(C)C(=O)N2CC(C)CC(C)C2)c1 (stereo not drawn)	Pf growth 48h inconclusive (no result: CHX counter, LmPK inhibitor, Shiga inhibitor)
Cc1noc(C)c1S(=O)(=O)N1CCCC(C(=O)NCC2CCCO2)C1 (stereo not drawn)	Pf growth 96h 9.28µM
CCN(CC)CC(O)Cn1c(-c2cccc(Cl)c2)nc2cc(C)c(C)cc21 (stereo not drawn)	CHX counter 24, Shiga inhibitor 45
O=C(O)c1cc(-c2ccc(Cl)cc2)n[nH]1	none
O=C1CCCCC1Sc1nnc(Nc2ccccc2)s1 (stereo not drawn)	CHX counter 38, Shiga inhibitor 99
Cc1cc2[nH]c3ccccc3c2c(C)n1	CHX counter 35.7, Shiga inhibitor 37.4, Pf growth 96h 2.08µM, Pf growth 48h 6.57µM
C=CCN1C(=O)c2ccccc2Sc2ccc(C(=O)N3CCC4(CC3)OCCO4)cc21	Pf growth 96h 10µM, Pf growth 48h inconclusive
O=C(Nc1cccc(S(=O)(=O)N2CCCCC2)c1)c1c2c(nc3ccccc13)CCN(Cc1ccccc1)C2	Pf growth 96h 2.6µM, Pf growth 48h 2.9µM
CCCCCN(C(=O)CCC(=O)OCCOc1cccc(C)c1)c1c(N)n(CCCC)c(=O)[nH]c1=O	Pf growth 96h inconclusive (no result: CHX counter, LmPK inhibitor, Shiga inhibitor)
COc1ccc(NS(=O)(=O)c2ccc(N3CCOCC3)c(NC(=O)c3ccccc3Cl)c2)cc1	Pf growth 48h 10µM
C/C(CC(=O)Nc1ccc(Cl)cc1C(F)(F)F)=N\NC(=O)c1cccs1	CHX counter 54.3, Shiga inhibitor 91.4
CCOC(=O)C1(CCOc2ccccc2)CCN(Cc2ccc(OC)c(COC)c2)CC1	none (no result: Shiga inhibitor)
CCC(=O)Nc1ccc(N2CCN(S(C)(=O)=O)CC2)cc1	none
CCO/C=C1\C(=O)N(c2ccccc2)C(=O)c2ccccc21	CHX counter 40.4, Shiga inhibitor 69.4
O=C(C1Cc2ccccc2CN1C(=O)c1ccccc1)N1CCN(c2ccccc2)CC1 (stereo not drawn)	Pf growth 96h 4.1µM, Pf growth 48h inconclusive
O=C(c1ccccc1-n1cccn1)N1CCc2c([nH]c3ccccc23)C1c1ccccn1 (stereo not drawn)	CHX counter 11.4, Pf growth 96h 4.65µM, Pf growth 48h inconclusive
COc1ccc(CNC(=O)c2ccc(SC)cc2OC)cc1	Pf growth 96h inconclusive, Pf growth 48h inconclusive
COc1ccc(Br)cc1C(C[N+](=O)[O-])c1c(N)n(C)c(=O)n(C)c1=O (stereo not drawn)	Pf growth 96h inconclusive, Pf growth 48h 3.7µM
CCCN(CCC)CCCNC(=O)c1cc2cc3ccc(OC)cc3nc2o1	Pf growth 48h inconclusive
O=[N+]([O-])c1ccc(/C=N/NC(=S)Nc2ccc(Cl)cc2Cl)s1	Pf growth 96h 3.3µM, Pf growth 48h 13µM
CCOC(=O)Cn1nc(C)c(NC(=O)COc2ccccc2[N+](=O)[O-])c1C	none
O=C(c1ccc(Cl)c(S(=O)(=O)N2CCCCCC2)c1)N1CCCC1	none
Cc1cccc(C(=O)N[C@@H](C)C(=O)N2CCN(c3ncccn3)CC2)c1	none (no result: CHX counter, LmPK inhibitor, Shiga inhibitor)
Cc1ccccc1C(=O)N/N=C/c1ccc([N+](=O)[O-])s1	Pf growth 96h 2.08µM (no result: Pf growth 48h)
O=C(NCc1ccc(Cl)cc1)c1cc2ccccn2n1	none (no result: Pf growth 48h)
CNc1nc(SCc2ccccc2Cl)nc2c1CCCC2	Pf growth 96h 14.7µM, Pf growth 48h 13.1µM
CCCC(=O)Nc1ccc(S(=O)(=O)N2CCC(c3nc4ccccc4[nH]3)CC2)cc1	Pf growth 96h 5.2µM, Pf growth 48h 13µM (no result: CHX counter, LmPK inhibitor, Shiga inhibitor)
O=C1c2ccccc2C(=O)C1c1ccc(Br)cc1	CHX counter 18.7, Shiga inhibitor 87.8, Pf growth 96h 15.1µM, Pf growth 48h inconclusive
Cc1cnc(C(=O)Nc2ccc(S(=O)(=O)N(C(C)C)C(C)C)cc2)cn1	none (no result: Shiga inhibitor)
COc1ccc(C(=O)/C=C/c2cn(CC(O)CN3CCN(C)CC3)c3ccccc23)cc1OC (stereo not drawn)	Pf growth 96h 12µM, Pf growth 48h 4.7µM
